The record followed here is PubChem BioAssay (NCATS).

Results filed as inconclusive are left out. Entries that show only a call come without a potency. The source made the active and inactive calls. The call rests on the fitted dose curve; in most records, active means well fitted inhibition curve with a large enough effect; inconclusive means small, poorly fitted or top-dose-only effect; inactive means flat fitted curve, though single readings scatter. Residues, ends and D or L forms follow the SMILES beside them. *: point of attachment. Cbz = O=C(OCc1ccccc1)*

This assay deals with Phospholipid hydroperoxide glutathione peroxidase GPX4 (Homo sapiens) (UniProt P36969). The assay is described as follows: Primary qHTS Assay for Inhibitors of Recombinant Selenoprotein Glutathione Peroxidase 4 (GPX4) (AID 1845192). Further: nearly all actives have a fitted effect of over 65% in size. The following applies: recombinant GPX4, GR-coupled NADPH fluorescence, 15 min; series mostly up to 50 µM. Put shortly: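 qHTS, GR-coupled: GPX4 200 nM + cpd 30 min RT → GSH 1 mM, NADPH 0.5 mM, GR 100 nM → CHP 0.5 mM start; fluor 340/450 at t0 and t15 min; no-enzyme wells as control.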
Chain of Phospholipid hydroperoxide glutathione peroxidase GPX4 (Homo sapiens) (P36969 whole entry, looked up): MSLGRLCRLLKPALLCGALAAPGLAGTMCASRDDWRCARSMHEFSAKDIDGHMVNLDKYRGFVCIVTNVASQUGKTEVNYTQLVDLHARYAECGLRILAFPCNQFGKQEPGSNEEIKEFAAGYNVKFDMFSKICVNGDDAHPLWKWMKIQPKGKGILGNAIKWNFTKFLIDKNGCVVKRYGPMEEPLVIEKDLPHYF
For orientation: qHTS replaces the single test concentration by a dilution series.
In the case of `CCCCCCCCCCC/C=C\C(C)(C)/C=C\CCCC(=O)O`, the Potency entry was “inactive”.
As to `CC(C)[C@H](NC(=O)OCc1ccccc1)C(=O)N[C@H](C=O)Cc1ccccc1` (Cbz-Val-Phe-aldehyde), the Potency result is “inactive”.
In the case of `CC1C(=O)N(C)C(=O)c2nc[nH]c21` (stereo not drawn) it was “inactive”; in that of `CC(C)(C)c1ccc(/C=C/C(=O)Nc2ccc3c(c2)OCCO3)cc1`, “inactive”; in that of `COC(=O)C(N)Cc1ccc(Cl)cc1` (stereo not drawn), “inactive”.
With `O=[N+]([O-])c1cccc2c(Br)[nH]nc12` the entry was “inactive”; with `CCC1(O)CC2CN(CCc3c([nH]c4ccccc34)[C@@](C(=O)OC)(c3cc4c(cc3OC)N(C=O)C3[C@]45CCN4CC=C[C@@](CC)([C@@H](OC(C)=O)[C@]3(O)C(=O)OC)[C@H]45)C2)C1` (stereo partly drawn), “inactive”.
As to `N[C@H](C(=O)O)[C@H]1C[C@@H]1C(=O)O`, the Potency result was “inactive”.
In the case of `CC(C)C[C@H](NC(=O)C1OC1C(=O)O)C(=O)NCCCCN=C(N)N` (stereo partly drawn) it was “inactive”; in that of `C=CC1(C)CC(=O)C2(O)C(C)(O1)C(OC(C)=O)C(O)C1C(C)(C)CCC(O)C12C` (stereo not drawn), “inactive”.
Regarding `CC[N+](CC)(CC)CC(=O)Nc1c(C)cccc1C`, the Potency entry was “inactive”.
With `CC1CCN=C(N)S1` (stereo not drawn) the entry was “inactive”; with `CNCCc1cnc(CCC(c2ccccc2)c2ccccc2)[nH]1`, “inactive”; with `CCCCCCCCCCC(C)(C)C(=O)Nc1c(OC)cc(OC)cc1OC`, “inactive”.
Consider `CN(C)CCCc1cc(C(=O)Nc2ccc(-c3ccncc3)cc2)ccc1O`, for which the Potency result was “inactive”.
In the case of `NC(=O)c1ccccc1` it was “inactive”; in that of `C=C1C(=O)O[C@@H]2[C@H]3O[C@]3(C)CCC=C(C)CC[C@@H]12`, “inactive”; in that of `N#Cc1cc([N+](=O)[O-])c2sc(C(N)=O)[n+]([O-])c2c1`, “inactive”.
In the case of `C[C@H](O)C(=O)C1=Nc2c(nc(N)[nH]c2=O)NC1` it was “inactive”; in that of `Nc1ncnc2c1ncn2C1CCCO1` (stereo not drawn), “inactive”; in that of `CC(C)NCC(O)COc1ccc(CC(N)=O)cc1` (stereo not drawn), “inactive”.
In the case of `N[C@@H](Cc1ccc(F)cc1)C(=O)O` it was “inactive”.
As to `COc1ccccc1N1CCN(CCCNc2c(C)c(=O)n(C)c(=O)n2C)CC1`, the Potency result is “inactive”.
In the case of `COC1(C2=NCCN2)COc2ccccc2O1` (stereo not drawn) it was “inactive”; in that of `N#CC(=C(\N)Sc1ccccc1N)/C(C#N)=C(/N)Sc1ccccc1N`, “inactive”; in that of `N#Cc1cc2nc(O)c(O)nc2cc1[N+](=O)[O-]`, “inactive”.
Turning to `NOCC(=O)O`, the Potency result is “inactive”.
In the case of `COc1cc(/C=C(\C#N)C(=O)c2ccc(O)c(O)c2)cc(I)c1O` it was “inactive”.
In the case of `O=C(O)[C@H]1NCCC[C@H]1C(=O)O`, the Potency entry is “inactive”.
Turning to `Nc1nc2c(nc(Br)n2C2OC3COP(=O)(O)O[C@@H]3C2O)c(=O)[nH]1` (stereo partly drawn), the Potency entry is “inactive”.
In the case of `C=CC[C@H](N)C(=O)O`, the Potency entry is “inactive”.
In the case of `CC(=O)SC1CC2=CC(=O)CC[C@]2(C)C2CC[C@@]3(C)C(CC[C@@]34CCC(=O)O4)C12` (stereo partly drawn) it was “inactive”; in that of `COc1cc([C@@H]2c3cc4c(cc3[C@H](O)C3COC(=O)[C@@H]32)OCO4)cc(OC)c1OC` (stereo partly drawn), “inactive”.
With `CC(N)(Cc1ccc(O)cc1)C(=O)O` (stereo not drawn) the entry was “inactive”.
In the case of `C[C@@H](NCCc1ccc(O)cc1)[C@@H](O)c1ccc(O)cc1` it was “inactive”; in that of `Cc1cc2c(cc1Cl)N(C(=O)Nc1ccnc3ccccc13)CC2`, “inactive”; in that of `Cc1cccc(C)c1OCC(N)C(C)C` (stereo not drawn), “inactive”.
In the case of `C[C@@]1(C2CCCC2)Cc2cc(OCC(=O)O)c(Cl)c(Cl)c2C1=O`, the Potency entry is “inactive”.
